Laboratory results reported in PubChem BioAssay.
For part of these data: Results with a measured potency or affinity are listed apart. Activity calls are given as the source filed them.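 The calls were made as follows, unless noted: active = primary screen inhibitor hit that blocks the TRPC4 channel at some tested dose, yielding a dose curve; inactive = the rest.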

Columns and labels:
[1] = system: TRPC4 beta (transient receptor potential cation channel C4), mouse; test: activators of mouse TRPC4 channel, confirmation, cell-based, Fluo4 calcium, HEK293 TRPC4beta/mu-opioid, duplicates, 10 µM (AID 2426;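 active = fluorescence ratio normalized to control raised more than 50% in primary screen plus both repeat runs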;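 as to activation: percent rise of integrated ratio over buffer wells lacking compound which define 0%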); settings: Fluo4 calcium fluorescence, at 10 µM; active compounds read high
[2] = system: transient receptor potential cation channel C4 beta (TRPC4), mouse; test: activators of mouse TRPC4 channel, confirmation, cell-based, second round, Fluo4, HEK293 TRPC4beta/mu-opioid, 1 µM (AID 2461;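 active = primary screen active and over 50% activation in each of two duplicate runs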;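 as to activation: 0% = wells without test compound as baseline of integrated fluorescence ratio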); settings: Fluo4 calcium fluorescence, at 1 µM; active compounds read high
[3] = system: TRPC4 (transient receptor potential cation channel C4 beta), mouse; test: positive allosteric modulators of mouse TRPC4, confirmation, cell-based, second round, Fluo-4, HEK293 TRPC4beta/mu-opioid, 1 µM (AID 2554;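 active = primary screen hit whose fluorescence ratio, in both repeats, exceeds the weak agonist control mean by 3 SD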); settings: DAMGO EC20, Fluo-4 calcium flux, at 1 µM; active compounds read high
[4] = system: TRPC4 beta (transient receptor potential cation channel C4), mouse; test: positive allosteric modulators of mouse TRPC4, confirmation, cell-based, Fluo-4, HEK293 TRPC4beta/mu-opioid (AID 2555;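 active = primary screen hit whose calcium fluorescence ratio, in both repeats, exceeds the weak agonist control mean by 3 SD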); settings: DAMGO EC20, Fluo-4 calcium flux, at 10 µM; active compounds read high
[5] = target: Short transient receptor potential channel 4 (Mus musculus) (UniProt Q9QUQ5); test: inhibitors of mouse TRPC4 channel, confirmation, cell-based, Fluo4, HEK293 TRPC4beta/mu-opioid (AID 2636;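 active = calcium signal cut by more than 3 SD below the full-agonist control yet still positive, in both repeats and the earlier primary screen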); settings: DAMGO, Fluo4 calcium flux, at 10 µM; active compounds read high
Chain of Short transient receptor potential channel 4 (Mus musculus) (Q9QUQ5 whole entry, looked up): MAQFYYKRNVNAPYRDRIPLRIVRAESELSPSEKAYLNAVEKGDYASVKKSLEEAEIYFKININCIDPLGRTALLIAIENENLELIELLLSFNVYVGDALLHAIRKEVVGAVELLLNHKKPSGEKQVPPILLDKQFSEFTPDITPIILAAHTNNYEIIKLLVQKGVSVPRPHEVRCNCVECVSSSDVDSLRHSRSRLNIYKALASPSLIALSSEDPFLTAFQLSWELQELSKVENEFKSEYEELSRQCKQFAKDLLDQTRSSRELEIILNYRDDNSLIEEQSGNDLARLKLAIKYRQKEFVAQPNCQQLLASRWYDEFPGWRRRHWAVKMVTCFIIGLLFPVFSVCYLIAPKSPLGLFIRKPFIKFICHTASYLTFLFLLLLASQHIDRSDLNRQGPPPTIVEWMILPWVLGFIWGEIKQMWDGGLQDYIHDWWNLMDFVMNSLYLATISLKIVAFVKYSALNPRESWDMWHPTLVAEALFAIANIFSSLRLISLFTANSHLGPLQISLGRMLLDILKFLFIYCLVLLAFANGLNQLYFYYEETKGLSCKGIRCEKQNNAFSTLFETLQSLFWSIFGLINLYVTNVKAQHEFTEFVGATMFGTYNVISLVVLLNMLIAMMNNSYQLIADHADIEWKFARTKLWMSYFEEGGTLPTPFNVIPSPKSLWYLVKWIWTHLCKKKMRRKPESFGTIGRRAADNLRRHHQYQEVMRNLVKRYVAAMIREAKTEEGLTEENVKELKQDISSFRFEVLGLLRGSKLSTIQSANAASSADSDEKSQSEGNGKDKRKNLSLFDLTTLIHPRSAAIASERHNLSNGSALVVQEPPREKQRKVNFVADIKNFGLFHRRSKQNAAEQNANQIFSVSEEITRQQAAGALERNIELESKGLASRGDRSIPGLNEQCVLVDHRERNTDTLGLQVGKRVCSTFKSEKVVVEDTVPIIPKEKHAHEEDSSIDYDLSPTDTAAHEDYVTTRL

[6] = target: Short transient receptor potential channel 4 (Mus musculus) (UniProt Q9QUQ5); test: inhibitors of mouse TRPC4 channel, confirmation, cell-based, second round, Fluo4, HEK293 TRPC4beta/mu-opioid, 1 µM (AID 2637;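 active = calcium signal ratio cut to more than 3 SD under the fully stimulated control mean yet still positive, in both repeats and the primary screen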); settings: Fluo4 calcium flux, DAMGO, at 1 µM; active compounds read high
[7] = target: Short transient receptor potential channel 4 (Mus musculus) (UniProt Q9QUQ5); test: TRPC4 positive allosteric modulators, dose response, cell-based, HEK293 TRPC4/mu-opioid, Fluo-4 calcium, EC20 DAMGO (AID 434941;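 active = earlier screen potentiator hit that boosts the TRPC4 ion channel at some dose, with a dose response; inactive = no potentiation, no dose response, or not a prior hit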;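 also: calcium entry triggered by an EC20 dose of DAMGO at the co-expressed mu-opioid receptor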)
[8] = target: Short transient receptor potential channel 4 (Mus musculus) (UniProt Q9QUQ5); test: mouse TRPC4 channel inhibitors, dose response, cell-based, HEK293 TRPC4/mu-opioid, Fluo-4 calcium (AID 434942)
[9] = target: Short transient receptor potential channel 6 (Mus musculus) (UniProt Q61143); test: inhibition of mouse TRPC6 channel, confirmation, selectivity assay for TRPC4 inhibitor project, cell-based, HEK293, membrane potential dye, duplicate (AID 434948;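 active = active in primary screen and both duplicates, each dropping signal beyond three positive-control SD with fluorescence still positive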); settings: HEK293 TRPC6, membrane potential dye fluorescence, at 10 µM, stimulated with maximal-effect acetylcholine; active compounds read high
Chain of Short transient receptor potential channel 6 (Mus musculus) (Q61143 whole entry, looked up): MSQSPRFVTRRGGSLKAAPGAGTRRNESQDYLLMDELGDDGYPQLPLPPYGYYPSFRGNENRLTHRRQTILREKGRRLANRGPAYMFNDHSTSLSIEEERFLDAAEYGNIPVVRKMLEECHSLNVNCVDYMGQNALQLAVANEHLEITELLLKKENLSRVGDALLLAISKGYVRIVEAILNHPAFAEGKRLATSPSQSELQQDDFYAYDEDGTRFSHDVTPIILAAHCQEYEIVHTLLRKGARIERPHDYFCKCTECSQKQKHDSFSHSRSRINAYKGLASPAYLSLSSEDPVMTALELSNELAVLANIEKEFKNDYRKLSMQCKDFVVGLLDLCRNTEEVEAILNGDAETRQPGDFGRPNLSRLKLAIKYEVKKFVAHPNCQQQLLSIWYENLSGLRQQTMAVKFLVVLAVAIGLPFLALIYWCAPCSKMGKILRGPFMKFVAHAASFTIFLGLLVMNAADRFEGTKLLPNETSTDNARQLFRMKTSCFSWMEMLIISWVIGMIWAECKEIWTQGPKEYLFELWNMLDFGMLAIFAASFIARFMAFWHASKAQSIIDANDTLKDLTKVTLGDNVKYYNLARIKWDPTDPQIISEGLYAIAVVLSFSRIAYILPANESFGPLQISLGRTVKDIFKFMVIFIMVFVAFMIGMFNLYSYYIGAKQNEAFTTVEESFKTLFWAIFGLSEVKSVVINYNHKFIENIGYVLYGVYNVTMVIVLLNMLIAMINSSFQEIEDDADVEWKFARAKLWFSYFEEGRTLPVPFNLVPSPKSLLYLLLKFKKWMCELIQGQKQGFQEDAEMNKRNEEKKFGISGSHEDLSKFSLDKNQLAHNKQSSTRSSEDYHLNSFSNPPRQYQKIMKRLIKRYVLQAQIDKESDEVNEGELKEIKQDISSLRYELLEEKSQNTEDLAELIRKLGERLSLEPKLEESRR

[10] = target: Short transient receptor potential channel 6 (Mus musculus) (UniProt Q61143); test: activation of mouse TRPC6 channel, confirmation, selectivity assay for TRPC4 activator project, cell-based, HEK293, membrane potential dye, duplicate (AID 434950;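 active = membrane potential signal rise above negative control mean plus 3 SD in both duplicates, also active in the earlier TRPC4 screen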;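 as to activation: 0% = buffer only wells and 100% = acetylcholine maximal-effect wells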); settings: HEK293 TRPC6, membrane potential fluorescence, at 10 µM; active compounds read high
[11] = target: Short transient receptor potential channel 6 (Mus musculus) (UniProt Q61143); test: TRPC6 potentiation by TRPC4 potentiator hits, confirmation, selectivity assay for TRPC4 potentiator project, HEK293 cells, membrane potential dye, duplicate (AID 434952;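 active = compound raising the membrane signal above positive-control mean plus 3 SD in both repeats, and a primary screen hit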); settings: HEK293 TRPC6, membrane potential dye fluorescence, at 10 µM, maximal acetylcholine added after compound; active compounds read high
[12] = target: Short transient receptor potential channel 4 (Mus musculus) (UniProt Q9QUQ5); test: calcium flux activators in TRPC4/5HT1a cells, counter-screen for TRPC4 activator project, cell-based, second counter screen, HEK293 TRPC4/5HT1a, Fluo-4 (AID 434977;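 active = calcium signal rise above buffer-control mean plus 5 SD in both duplicates, and also a hit in the primary screen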;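 as to activation: plate controls were assay buffer for no effect and maximal serotonin response for full effect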); settings: Fluo-4 calcium flux, at 10 µM; active compounds read high
[13] = calcium flux inhibitors in TRPC4/5HT1a cells, confirmation, counter-screen for TRPC4 inhibitor project, cell-based, second counter screen, HEK293 TRPC4/5HT1a, Fluo-4 (AID 434978;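 active = primary screen active whose calcium signal fell more than 3 SD beyond the full-serotonin control mean in both duplicate plates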;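 also: serotonin given first at submaximal then at maximal dose after compound preincubation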); settings: Fluo-4 calcium flux, at 10 µM, serotonin added to trigger calcium flux; active compounds read high
[14] = system: TRPC4 (mouse), co-expressed with 5HT1a in HEK293; test: calcium flux potentiators in TRPC4/5HT1a cells, confirmation, counter-screen for TRPC4 potentiator project, cell-based, second counter screen, HEK293 TRPC4/5HT1a, Fluo-4 (AID 434979;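 active = signal rise over 3 SD above mean of control wells given weak agonist, in both repeats and first screen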); settings: Fluo-4 calcium flux, at 10 µM, serotonin added at its EC20 dose; active compounds read high
[15] = calcium flux activation in mu-opioid HEK293 cells, confirmation, counter-screen for TRPC4 activator project, cell-based, HEK293 mu-opioid receptor line (AID 449723;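 active = hit in primary screen, with calcium signal over 5 SD above buffer well mean in both duplicates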;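 also: counter screen cells carry the mu-opioid receptor alone and lack TRPC4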); settings: Fluo-4 calcium fluorescence, at 10 µM; active compounds read high
[16] = calcium flux enhancement in mu-opioid HEK293 cells, confirmation, counter-screen for TRPC4 allosteric potentiator project, cell-based, HEK293 mu-opioid receptor line (AID 449724;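 active = calcium signal rise more than 3 SD above the low-dose agonist control mean, in both duplicate plates and the primary screen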); settings: Fluo-4 calcium flux, at 10 µM, compound added before EC20 DAMGO stimulus; active compounds read high

Cc1cccc(OCCC(=O)NCC(c2ccccc2)N(C)C)c1 (stereo not given)
inactive: outcome [1] | outcome [2] | outcome [3] | outcome [4] | outcome [5] | outcome [6] | outcome [7] | outcome [8] | outcome [9] | outcome [11] | outcome [12] | outcome [13] | outcome [14] | outcome [15] | outcome [16]
active: activation [10] 52%

COC(=O)c1ccc(C(=S)NCC2(N(C)C)CCCCC2)cc1
active: activation [1] 181% | activation [10] 41% | activation [12] 22.2% | activation [15] 14.7%
inactive: outcome [2] | outcome [3] | outcome [4] | outcome [5] | outcome [6] | outcome [7] | outcome [8] | outcome [9] | outcome [11] | outcome [13] | outcome [14] | outcome [16]

CC(C)(C)C(=O)NC(=S)NNC(=O)c1sc2ccccc2c1Cl
inactive: outcome [3] | outcome [4] | outcome [5] | outcome [6] | outcome [7] | outcome [8] | outcome [9] | outcome [11] | outcome [13] | outcome [14] | outcome [16]
active: activation [1] 323% | activation [2] 96% | activation [10] 36.5% | activation [12] 148% | activation [15] 136%

O=C(N/N=C/c1ccco1)C1COc2ccccc2O1 (stereo not given)
inactive: outcome [2] | outcome [3] | outcome [4] | outcome [5] | outcome [6] | outcome [7] | outcome [8] | outcome [9] | outcome [10] | outcome [11] | outcome [13] | outcome [14] | outcome [15] | outcome [16]
active: activation [1] 80% | activation [12] 27.3%

COC(=O)c1cc(N2CCNCC2)nc2ccccc12
active: potentiation [4] 47% | activation [12] 18.6% | potentiation [14] 13.8%
inactive: outcome [1] | outcome [2] | outcome [3] | outcome [5] | outcome [6] | outcome [7] | outcome [8] | outcome [9] | outcome [10] | outcome [11] | outcome [13] | outcome [15] | outcome [16]

Cc1cccc(NC(=S)NCC(c2ccccc2)N(C)C)c1 (stereo not given)
inactive: outcome [3] | outcome [4] | outcome [5] | outcome [6] | outcome [7] | outcome [8] | outcome [9] | outcome [11] | outcome [12] | outcome [13] | outcome [14] | outcome [15] | outcome [16]
active: activation [1] 176% | activation [2] 152% | activation [10] 39.5%

c1ccc(Cn2nnnc2C(c2cccnc2)N2CCN(C3CCCCC3)CC2)cc1 (stereo not given)
active: activation [1] 115% | activation [10] 47.5% | activation [12] 32.6%
inactive: outcome [2] | outcome [3] | outcome [4] | outcome [5] | outcome [6] | outcome [7] | outcome [8] | outcome [9] | outcome [11] | outcome [13] | outcome [14] | outcome [15] | outcome [16]

COc1ccc(C(=O)C2CCCN(Cc3ccc(Sc4nncn4C)o3)C2)cc1F (stereo not given)
inactive: outcome [3] | outcome [4] | outcome [5] | outcome [6] | outcome [7] | outcome [8] | outcome [9] | outcome [11] | outcome [13] | outcome [14] | outcome [15] | outcome [16]
active: activation [1] 164% | activation [2] 87% | activation [10] 36% | activation [12] 9.87%

COc1ccc2c(Cl)c(-c3nnc4n3CCCCC4)sc2c1
active: activation [1] 117% | activation [10] 52%
inactive: outcome [2] | outcome [3] | outcome [4] | outcome [5] | outcome [6] | outcome [7] | outcome [8] | outcome [9] | outcome [11] | outcome [12] | outcome [13] | outcome [14] | outcome [15] | outcome [16]

Fc1ccc(NC(=S)NCCc2ccccn2)cc1
active: activation [1] 199% | activation [2] 60% | activation [12] 88%
inactive: outcome [3] | outcome [4] | outcome [5] | outcome [6] | outcome [7] | outcome [8] | outcome [9] | outcome [10] | outcome [11] | outcome [13] | outcome [14] | outcome [15] | outcome [16]

CCc1cc(OCCN(C)C)ccc1Cl
inactive: outcome [2] | outcome [4] | outcome [5] | outcome [6] | outcome [7] | outcome [8] | outcome [9] | outcome [11] | outcome [13] | outcome [15] | outcome [16]
active: activation [1] 93% | potentiation [3] 47% | activation [10] 39.5% | activation [12] 19.9% | potentiation [14] 37.3%

Cc1csc2c(N3CCN(C(=S)Nc4ccc(C(F)(F)F)cc4)CC3)ncnc12
active: activation [1] 102% | activation [2] 55% | activation [12] 48.2%
inactive: outcome [3] | outcome [4] | outcome [5] | outcome [6] | outcome [7] | outcome [8] | outcome [9] | outcome [10] | outcome [11] | outcome [13] | outcome [14] | outcome [15] | outcome [16]

CCCCN(CC)CCNC(=O)c1ccc2c(Cl)c3c(nc2c1)CCC3
inactive: outcome [3] | outcome [4] | outcome [5] | outcome [6] | outcome [7] | outcome [8] | outcome [9] | outcome [10] | outcome [11] | outcome [13] | outcome [14] | outcome [15] | outcome [16]
active: activation [1] 166% | activation [2] 142% | activation [12] 92.3%

CCN1CCN(c2ccc(S(=O)(=O)N3CCOCC3)cc2NC(=O)c2ccccc2OC(F)F)CC1
active: activation [1] 204% | activation [2] 136% | activation [12] 77.8%
inactive: outcome [3] | outcome [4] | outcome [5] | outcome [6] | outcome [7] | outcome [8] | outcome [9] | outcome [10] | outcome [11] | outcome [13] | outcome [14] | outcome [15] | outcome [16]

CCOC(=O)C1(Cc2cccc(F)c2)CCN(Cc2cnn(CC)c2C)CC1
inactive: outcome [3] | outcome [4] | outcome [5] | outcome [6] | outcome [7] | outcome [8] | outcome [9] | outcome [11] | outcome [12] | outcome [13] | outcome [14] | outcome [15] | outcome [16]
active: activation [1] 100% | activation [2] 94% | activation [10] 64%
